Screens (PubChem)
HCV inh = HCV inhibition. Huh7.5.1 HCVcc-Cre infection, luciferase reporter, 44 h. actives 3.4% (n = 340,000). Potency, µM (series often up to 41.8 µM), inactives show at the top dose activity change, negative = inhibition, hits mostly inhibitors. AID 651820; active = well fitted inhibition curve with a large enough effect; inconclusive = small, poorly fitted or top-dose-only effect, or another doubt; inactive = no such curve, though single readings can be large or run the other way; also: potency is read from the fitted curve at half-maximal effect; % is scaled to controls: 0 for no effect and ±100 for the full control effect
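Infectious HCVcc-Cre (~0.5 moi) was added to cells just after compound, with cells seeded 4 h earlier at 1,000 per well. Luciferase activity after 44 h culture reported infection; substrate was incubated 15 min at room temperature before reading.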
Lassa entry inh = Lassa virus entry inhibition; Potency, µM (top dose mostly 37.9 µM), for the others: top-dose activity change, negative = inhibition, actives largely listed as inhibitors; Lassa virus pseudotype entry inhibition, cell reporter; actives 1.2% (n = 300,000); calls by dose curve; tested in HEK293 cells; also: potency is read from the fitted curve at half-maximal effect; % is scaled to controls: 0 for no effect and ±100 for the full control effect; nearly all actives have a fitted effect of over 50% in size
HCMV inh = blocks human cytomegalovirus replication. HFF cells, HCMV-luciferase reporter, 72 h; active compounds read low. activity change, negative = inhibition, % at 57.5 µM. actives 4.5% (n = 410,000). AID 1259415; in the data active = activity change below about -60%; inconclusive = no clear call, values can overlap the other calls; inactive = above about -39%; also: % is scaled to controls: 0 for no effect and ±100 for the full control effect
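Screen run at 2 compound doses on HFFs infected with reporter HCMV, MOI 1 PFU/cell. Luciferase activity from cell lysates at 72 h post infection gave inhibition relative to buffer-only and Salinomycin wells.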
SARS PLP yeast = SARS-CoV PLP inhibition in yeast. Potency, µM (titrated, usually from 32.9 µM), for the others: top-dose activity, positive = growth rescue, actives largely listed as activators. actives 0.19% (n = 330,000). S. cerevisiae expressing SARS-CoV PLpro, growth rescue; calls by dose curve; also: potency is read from the fitted curve at half-maximal effect; 0% is about no effect; nearly all actives have a fitted effect of over 55% in size
FMDV antiviral = foot and mouth disease virus antiviral activity; FMDV antiviral cell-based qHTS; Potency, µM (top dose mostly 57.9 µM), inactives show at the highest dose activity change, negative = inhibition, hits mostly inhibitors; actives 1.2% (n = 410,000); AID 1159524; calls by dose curve; tested in HEK293T cells; also: read-out not given here; potency is read from the fitted curve at half-maximal effect; % is scaled to controls: 0 for no effect and ±100 for the full control effect; nearly all actives have a fitted effect of over 45% in size
Marburg entry inh = blocks Marburg virus binding to or entry into cells | Marburg virus pseudotyped entry inhibition, cell reporter | Potency, µM (highest dose often 37.8 µM), for inactives: at the highest dose activity change, negative = inhibition, hits mostly inhibitors | actives 1.8% (n = 300,000) | AID 540276; calls by dose curve; tested in HEK293 cells; also: potency is read from the fitted curve at half-maximal effect; % is scaled to controls: 0 for no effect and ±100 for the full control effect
* = called active by the depositor; ? = inconclusive; · = not tested or not shown; [ ] = remark or other dose. Only some compounds are listed: those with a hit (about 8% of all), similar ones and a draw of the others.

SMILES	HCV inh	Lassa entry inh	HCMV inh	SARS PLP yeast	FMDV antiviral	Marburg entry inh
c1ccc(-n2cc(CN3CCCC(CN4CCCC4)C3)c(-c3ccc4c(c3)OCO4)n2)cc1 (centres undefined)	12.6µM*	·	?	-0.1%	-8.4%	·
Cc1cccc(NS(=O)(=O)c2ccc(NC(=O)N3CCCC3)cc2)c1	·	?	8.7	·	-13.0%	·
COc1cccc(CNc2ncnc3c2nnn3C)c1	·	18.2%[46.1 µM]	-13.9	·	0.2%	·
O=C(Nc1ccc2nn(-c3ccccc3)nc2c1)c1ccc(-c2cccc(Cl)c2)o1	·	-1.5%[46.1 µM]	-74.6*	·	-11.0%	·
N#C/C(=C\c1ccc(Sc2ccc(Cl)cc2)o1)c1nc2ccccc2[nH]1	?	-16.1%	-67.8*	-34.2%	-30.0%	?
CC(=O)Nc1ccc(NC(=O)c2ccc(C)c(S(=O)(=O)Nc3cccc(C)c3)c2)cc1	12.6µM*	-1.0%[46.1 µM]	-35.8	1.3%	40.6%	6.31µM*
Cc1ccc(NC(=O)c2sc3nc(CCl)[nH]c(=O)c3c2C)c(C)c1	11.2µM*	10.7%	14.6	-0.4%	?	-28.4%[46.1 µM]
Cc1ccc(CNCC(=O)Nc2ccc(C)cc2Br)cc1	17.0%	-11.3%	-64.0*	0.9%	18.4%	-4.7%
COC(=O)c1ccc(NC(=O)Nc2ccc(F)c(Cl)c2)cc1	11.2µM*	0.0%	34.6	-17.6%	-48.0%	4.3%
CCn1c(=O)c2cc(C(=O)N(C)c3ccccc3F)sc2c2ccccc21	1µM*	-4.3%[46.1 µM]	?	0.1%	-25.8%	-0.8%[46.1 µM]
CCCN1C2CCCC1CC(NC(=O)Nc1cccc(C(C)=O)c1)C2 (centres undefined)	2.82µM*	20.4%	40.8	-2.0%	6.7%	1.7%
COc1ccccc1N(Cc1ccccc1)S(=O)(=O)c1cccc(C(=O)Nc2ncccc2C)c1	-10.6%	-27.1%	?	-0.7%	13.5%	?
CN(C)C=NC(=O)c1cc(C(=O)c2ccc(C(C)(C)C)cc2)c[nH]1	-5.3%	3.16µM*	114.3	-1.6%	8.0%	?
COC(=O)C[C@H]1c2ccccc2C2=C(C[C@@H](C)[C@H]3C(=O)N(c4ccccc4)C(=O)[C@@H]23)N1C(=O)OC	·	?	·	·	·	-16.5%[14.2 µM]
COc1ccc(NC(=O)CN2CCCN(S(=O)(=O)c3ccc(Br)cc3)CC2)c(OC)c1	·	-14.1%[46.1 µM]	-11.8	·	?	-16.4%[46.1 µM]
Cc1cccc(C(c2sc3nc(-c4ccco4)nn3c2O)N2CCOCC2)c1 (centres undefined)	·	0.8%[46.1 µM]	15.4	·	-10.4%	·
CCOC(=O)c1ccc(NC(=S)NN2CCN(C)CC2)cc1	-14.0%	·	-30.6	-1.3%	-20.9%	·
CCCCOc1ccc(-n2nc(C)cc2C)nn1	8.5%	30.0%	-82.4*	-4.3%	17.7%	16.3%
C=CCn1c(O)c(N=NC(=S)Nc2ccccc2F)c2cc(S(=O)(=O)N3CCOCC3)ccc21	?	?	-70.1*	2.2%	-22.7%	?
CC(=O)C(Sc1nc(-c2ccccc2Cl)nc2c1c(=O)n(C)c(=O)n2C)C(=O)N(C)C (centres undefined)	·	-11.9%[46.1 µM]	-33.8	·	-8.7%	·
CC1CCC2(CC1)NC(=O)N(NC(=O)CCl)C2=O (centres undefined)	-6.9%	6.4%	-62.5*	-1.4%	-3.1%	-19.8%[46.1 µM]
CCOC(=O)N1CCN(C(=O)c2ccccc2NC(=O)c2ccc(C(C)(C)C)cc2)CC1	22.1%	1.9%	?	-5.7%	-4.6%	-6.4%
CCCN1CCC(Oc2cc(Nc3nc(Nc4cccc(F)c4C(N)=O)c4cc[nH]c4n3)c(OC)cc2Cl)CC1	·	12.5µM*	·	·	·	·
COc1ccc(-c2csc(NC3OC(=O)c4c3ccc(OC)c4OC)n2)cc1OC (centres undefined)	-76.7%	-10.9%	-98.4*	0.9%	?	?
Cc1ccc(C(=O)Nc2cccc([N+](=O)[O-])c2)cc1S(=O)(=O)Nc1cccc(C(=O)O)c1	0.1%	14.4%	-26.4	7.6%	31.6%	-2.5%[46.1 µM]
SMILES	HCV inh	Lassa entry inh	HCMV inh	SARS PLP yeast	FMDV antiviral	Marburg entry inh
CCOc1ccc(/C=C/c2c([N+](=O)[O-])c(=O)n(C)c(=O)n2C)cc1	9.6%	?	-75.4*	-0.8%	-29.3%	?
OCc1ccccc1O[C@@H]1O[C@H](CO)[C@@H](O)[C@H](O)[C@H]1O	16.6%	·	·	-10.2%	-18.5%	·
C=CCc1ccc(OCCCCNC(C)CC)c(OC)c1 (centres undefined)	8.91µM*	-13.2%	-21.2	-5.7%	-8.3%	?
COc1ccc(Cl)cc1NS(=O)(=O)c1c(C)nc2scc(C)n2c1=O	·	-2.5%[46.1 µM]	2.1	·	-3.8%	5.3%[46.1 µM]
Cc1cc(Cn2nc(-c3ccccc3)cc2C(=O)NCc2cccc(Br)c2)on1	5.62µM*	·	40.9	-0.8%	4.5%	·
Nc1ccn(C2OC(CO)C(O)C2O)c(=O)n1 (centres undefined)	·	·	·	·	3.0%	·
CCS(=O)(=O)Nc1cc(C(=O)N2CCC[C@H]2CO)c2c(c1)nc(-c1ccccc1)n2C	·	·	·	·	2.7%	·
COc1ccc(C(=O)N2CCc3cc(OC)c(OC)cc3C2COc2ccc3c(C)cc(=O)oc3c2)c(OC)c1 (centres undefined)	·	-2.0%[46.1 µM]	13.1	·	0.0%	10.4%[46.1 µM]
Cc1ccccc1NC(=O)CC1SC(=O)N(c2ccccc2)C1=O (centres undefined)	7.9%	2.4%	17.1	-14.0%	-6.2%	20.8%
COc1ccccc1NC(=O)c1cc2cc3ccc(OC)c(Cl)c3nc2s1	·	-2.5%[46.1 µM]	11.8	·	-9.5%	·
NS(=O)(=O)c1cccc(NC(=O)CN2CCc3ccccc32)c1	?	27.8%[46.1 µM]	38.9	-1.2%	24.1%	-6.1%[46.1 µM]
CC1CCN(S(=O)(=O)c2ccc(NC(=O)CN3CCCC3)cc2)CC1	?	·	-19.3	-2.0%	4.1%	-3.8%[46.1 µM]
COc1ccccc1-c1ncn(Cc2cccc(-c3ccccc3)c2)c1CC(C)C	·	·	?	·	28.2µM*	·
CCc1cc2c(=O)n(Cc3ccco3)c(SCC(=O)NC3CCS(=O)(=O)C3)nc2s1 (centres undefined)	-18.7%	4.8%[46.1 µM]	8.1	-3.4%	9.9%	3.4%[46.1 µM]
Cc1ccc(NC(=O)Cn2ncc(Cl)c(Cl)c2=O)cc1S(=O)(=O)N1CCCCC1	10µM*	·	0.0	2.4%	28.2µM*	·
CCCNC(=O)N1C2=NC(C(=O)OC)=C(C(=O)OC)[C@@H]3Nc4ccccc4[C@]23C[C@H]1C(=O)OC	·	?	·	·	·	3.2%[14.2 µM]
Cc1oc(-c2ccc(Cl)cc2)nc1CN1CCCC(C(=O)NCCCN2CCOCC2)C1 (centres undefined)	6.31µM*	?	?	-9.1%	0.0%	?
CCOC(=O)NN=Cc1ccccc1-c1cc(OC)ccc1OC	·	·	·	·	·	-4.0%[14.2 µM]
